Each structure is given as a SMILES string. Screen size: about 5,700 compounds; about 85 (1%) were called active. Rule as the data show it: active = p53-positive nuclei above about 36% (passing the limit was not always enough); inactive = the rest. Shown is part of a subset that was picked to be rich in actives.

A short description of assay [1]: nuclear p53 accumulation, HPV+ cells – imaging, p53-positive nuclei imaging, 24 h, 48 h (AID 1508601). As to conditions: 24/48 h.
The target of assay [2] is Cellular tumor antigen p53 (Homo sapiens) (UniProt P04637). The assay is described as above. As to conditions: 24/48 h, stronger effect = higher value.
Setting [3] is: measured here: cell number at 24 h, Library stock concentration: 3.33 mM.
[4] abbreviates: measured here: cell number at 48 h, Library stock concentration: 3.33 mM.
Where [5] appears, read: Library stock concentration: 3.33 mM.
[6] abbreviates: measured here: p53 positive nuclei at 24 h, Library stock concentration: 3.33 mM.
Where [7] appears, read: measured here: cell number at 24 h, Library stock concentration: 80 uM.
Setting [8] is: measured here: cell number at 24 h, Library stock concentration: 400 uM.
Setting [9] is: measured here: cell number at 24 h, Library stock concentration: 2 mM.
Setting [10] is: measured here: cell number at 24 h, Library stock concentration: 10 mM.
Where [11] appears, read: measured here: cell number at 48 h, Library stock concentration: 80 uM.
The mark [12] stands for this setting: measured here: cell number at 48 h, Library stock concentration: 400 uM.
The mark [13] stands for this setting: measured here: cell number at 48 h, Library stock concentration: 2 mM.
The mark [14] stands for this setting: measured here: cell number at 48 h, Library stock concentration: 10 mM.
[15] abbreviates: Library stock concentration: 80 uM.
The mark [16] stands for this setting: Library stock concentration: 400 uM.
Setting [17] is: Library stock concentration: 2 mM.
Setting [18] is: Library stock concentration: 10 mM.
Setting [19] is: measured here: p53 positive nuclei at 24 h, Library stock concentration: 80 uM.
Where [20] appears, read: measured here: p53 positive nuclei at 24 h, Library stock concentration: 400 uM.
The mark [21] stands for this setting: measured here: p53 positive nuclei at 24 h, Library stock concentration: 2 mM.
[22] abbreviates: measured here: p53 positive nuclei at 24 h, Library stock concentration: 10 mM.
[23] abbreviates: measured here: cell number at 24 h, concentration not given here.
[24] abbreviates: measured here: cell number at 48 h, concentration not given here.
Where [25] appears, read: measured here: p53 positive nuclei at 24 h, concentration not given here.

Cellular tumor antigen p53 (Homo sapiens), sequence (P04637 whole entry, looked up): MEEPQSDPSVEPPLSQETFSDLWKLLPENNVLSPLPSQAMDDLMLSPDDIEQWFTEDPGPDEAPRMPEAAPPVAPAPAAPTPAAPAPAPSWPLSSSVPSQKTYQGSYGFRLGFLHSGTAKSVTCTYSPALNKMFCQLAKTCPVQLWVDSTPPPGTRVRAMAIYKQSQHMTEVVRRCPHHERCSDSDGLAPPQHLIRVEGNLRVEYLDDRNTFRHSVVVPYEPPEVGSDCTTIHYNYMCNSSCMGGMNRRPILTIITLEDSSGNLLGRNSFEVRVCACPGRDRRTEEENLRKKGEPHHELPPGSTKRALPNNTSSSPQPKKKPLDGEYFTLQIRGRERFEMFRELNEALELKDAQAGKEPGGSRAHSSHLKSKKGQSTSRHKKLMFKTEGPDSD

As to `O=c1[nH]c2ccc(Cl)cc2c(NC2CN3CCC2CC3)c1-c1nc2ccccc2[nH]1` (stereo not drawn), the nuclei count, normalised in assay [1] (setting [3]) is 52.7%; in assay [1] (setting [4]), 33.7%. In addition, the p53-positive nuclei, normalised in assay [2] (setting [5]) is 34% (inactive); in assay [2] (setting [6]) it was 8.33%.
As for `C[C@]12C=CC(=O)C=C1CC[C@@H]1[C@@H]2CC[C@]2(C)OC(=O)CC[C@@H]12`, the nuclei count, normalised in assay [1] (setting [7]) came to 87.6%; in assay [1] (setting [8]), 90.3%; in assay [1] (setting [9]), 93%; in assay [1] (setting [10]) it was 89.5%; in assay [1] (setting [11]) it was 95.1%; in assay [1] (setting [12]) it was 95%. The figures for the nuclei count, normalised in assay [1] (setting [13]) and in assay [1] (setting [14]) were 99.5% and 97.4%, respectively. The p53-positive nuclei, normalised in assay [2] (setting [15]) is -0.0445% (inactive); in assay [2] (setting [16]) it was 0.096% (inactive); in assay [2] (setting [17]) it was -0.0494% (inactive); in assay [2] (setting [18]), -0.00393% (inactive); in assay [2] (setting [19]), -0.0455%; in assay [2] (setting [20]) it was 0.101%. In addition, the p53-positive nuclei, normalised in assay [2] (setting [21]) is 0.166%; in assay [2] (setting [22]) it was -0.0487%.
As to `O=C1C(=O)c2cccc3cccc1c23`, the nuclei count, normalised in assay [1] (setting [7]) stood at 115%; in assay [1] (setting [8]) it was 118%; in assay [1] (setting [9]), 118%; in assay [1] (setting [10]) it was 109%; in assay [1] (setting [11]) it was 119%; in assay [1] (setting [12]), 112%. Besides, the nuclei count, normalised in assay [1] (setting [13]) and in assay [1] (setting [14]) was 115% in each case. Also, the p53-positive nuclei, normalised was 0.0597% (inactive) in assay [2] (setting [15]); 0.0621% (inactive) in assay [2] (setting [16]); 0.165% (inactive) in assay [2] (setting [17]); 0.252% (inactive) in assay [2] (setting [18]); -0.0696% in assay [2] (setting [19]); -0.0154% in assay [2] (setting [20]). Moreover, the p53-positive nuclei, normalised worked out at 0.208% in assay [2] (setting [21]) and 0.327% in assay [2] (setting [22]).
As for `CC1=CC(=O)c2c(O)cccc2C1=O`, the nuclei count, normalised in assay [1] (measured here: cell number at 24 h, Library stock concentration: 500 nM) is 119%; in assay [1] (measured here: cell number at 24 h, Library stock concentration: 1.5 uM) it was 116%; in assay [1] (measured here: cell number at 24 h, Library stock concentration: 4.6 uM), 126%; in assay [1] (measured here: cell number at 24 h, Library stock concentration: 13.7 uM), 115%; in assay [1] (measured here: cell number at 24 h, Library stock concentration: 41 uM) it was 118%; in assay [1] (measured here: cell number at 24 h, Library stock concentration: 123 uM), 108%. For the same compound, the nuclei count, normalised in assay [1] (measured here: cell number at 24 h, Library stock concentration: 370 uM) was found to be 94.6%; in assay [1] (measured here: cell number at 24 h, Library stock concentration: 1.111 mM), 55.5%; in assay [1] (measured here: cell number at 24 h, Library stock concentration: 3.333 mM), 48.6%; in assay [1] (setting [10]) it was 49%; in assay [1] (measured here: cell number at 48 h, Library stock concentration: 500 nM) it was 113%; in assay [1] (measured here: cell number at 48 h, Library stock concentration: 1.5 uM) it was 115%. The nuclei count, normalised in assay [1] (measured here: cell number at 48 h, Library stock concentration: 4.6 uM) turned out to be 120%; in assay [1] (measured here: cell number at 48 h, Library stock concentration: 13.7 uM), 115%; in assay [1] (measured here: cell number at 48 h, Library stock concentration: 41 uM), 118%; in assay [1] (measured here: cell number at 48 h, Library stock concentration: 123 uM), 111%; in assay [1] (measured here: cell number at 48 h, Library stock concentration: 370 uM) it was 102%; in assay [1] (measured here: cell number at 48 h, Library stock concentration: 1.111 mM), 32.4%. In addition, the nuclei count, normalised in assay [1] (measured here: cell number at 48 h, Library stock concentration: 3.333 mM) came out at 31.9%; in assay [1] (setting [14]) it was 32.5%. For the same compound, the p53-positive nuclei, normalised in assay [2] (Library stock concentration: 500 nM) was -0.129% (inactive); in assay [2] (Library stock concentration: 1.5 uM), -0.0912% (inactive); in assay [2] (Library stock concentration: 4.6 uM), 0.131% (inactive); in assay [2] (Library stock concentration: 13.7 uM) it was -0.0585% (inactive); in assay [2] (Library stock concentration: 41 uM), -0.0569% (inactive); in assay [2] (Library stock concentration: 123 uM) it was 0.196% (inactive). Moreover, the p53-positive nuclei, normalised in assay [2] (Library stock concentration: 370 uM) is -0.0821% (inactive); in assay [2] (Library stock concentration: 1.111 mM) it was 48.3% (active); in assay [2] (Library stock concentration: 3.333 mM), 2.14% (inactive); in assay [2] (setting [18]), -0.248% (inactive); in assay [2] (measured here: p53 positive nuclei at 24 h, Library stock concentration: 500 nM), 0.0252%; in assay [2] (measured here: p53 positive nuclei at 24 h, Library stock concentration: 1.5 uM) it was 0.031%. The p53-positive nuclei, normalised in assay [2] (measured here: p53 positive nuclei at 24 h, Library stock concentration: 4.6 uM) was -0.0368%; in assay [2] (measured here: p53 positive nuclei at 24 h, Library stock concentration: 13.7 uM) it was 0.0863%; in assay [2] (measured here: p53 positive nuclei at 24 h, Library stock concentration: 41 uM), -0.027%; in assay [2] (measured here: p53 positive nuclei at 24 h, Library stock concentration: 123 uM), 0.171%; in assay [2] (measured here: p53 positive nuclei at 24 h, Library stock concentration: 370 uM), 0.0792%; in assay [2] (measured here: p53 positive nuclei at 24 h, Library stock concentration: 1.111 mM), 61.6%. The p53-positive nuclei, normalised in assay [2] (measured here: p53 positive nuclei at 24 h, Library stock concentration: 3.333 mM) is 3.81%; in assay [2] (setting [22]) it was -0.148%.
As for `O=C1c2ccccc2C(=O)c2ccccc21`, the nuclei count, normalised in assay [1] (setting [23]) was determined as 102%; in assay [1] (setting [24]), 96.8%. In addition, the p53-positive nuclei, normalised in assay [2] (concentration not given here) was -0.00139% (inactive); in assay [2] (setting [25]) it was -0.102%.
`C[C@]12NC(Cc3ccccc31)c1ccccc12`: the nuclei count, normalised came out at 121% in assay [1] (setting [3]) and 112% in assay [1] (setting [4]). In addition, the figures for the p53-positive nuclei, normalised in assay [2] (setting [5]) and in assay [2] (setting [6]) were -0.107% (inactive) and -0.588%, respectively.
For the compound `CCCCC/C=C\C/C=C\C/C=C\C/C=C\CCCC(=O)NCCF`, the nuclei count, normalised was found to be 90.3% in assay [1] (setting [23]) and 90.8% in assay [1] (setting [24]). In addition, the figures for the p53-positive nuclei, normalised in assay [2] (concentration not given here) and in assay [2] (setting [25]) were 0.105% (inactive) and -0.0127%, respectively.

(Values after PubChem BioAssay AID1508601 (ICCB-Longwood Screening Facility, Harvard Medical School, 2020).)
